Screening results: PubChem BioAssay, National Center for Advancing Translational Sciences (NCATS)
BAZ2B block: qHTS Assay for Inhibitors of BAZ2B. Bromodomain adjacent to zinc finger domain protein 2B (Homo sapiens), Q9UIF8. AlphaScreen BAZ2B-H3K14Ac peptide displacement. Potency, µM (highest dose often 114 µM), for inactives: at the top dose activity change, negative = inhibition, hits mostly inhibitors. 360,000 tested, 4.4% active; note: potency is the fitted concentration of half-maximal effect; % is set by controls: 0 for no effect and ±100 for the full control effect; nearly all actives have a fitted effect of over 60% in size
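AlphaScreen displacement of biotin-H3(5-23)K14Ac peptide (50 nM final) from BAZ2B (50 nM final) in PBS pH 7.4, 0.01% Tween-20; complex preformed 30 min RT, then compounds (top 110 uM) 30 min RT, beads 20 min dark.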
JMJD2A Tudor inh: qHTS Assay for Inhibitors of JMJD2A-Tudor Domain | AID 504339, 2011 | Potency, µM (titrated, usually from 114 µM), without a hit: top-dose activity change, negative = inhibition, hits mostly inhibitors | AlphaScreen JMJD2A-Tudor / H3K4me3 peptide binding | 390,000 tested, 4.4% active; note: potency is the fitted concentration of half-maximal effect; % is set by controls: 0 for no effect and ±100 for the full control effect; nearly all actives have a fitted effect of over 50% in size
G9a inh: qHTS Assay for Inhibitors of Histone Lysine Methyltransferase G9a. G9a H3K9 monomethylation, AlphaScreen, 2 h. Potency, µM (doses to about 102 µM), inactives show at the top dose activity, negative = inhibition, hits mostly inhibitors. 350,000 tested, 8.8% active. AID 504332, 2011; note: potency is the fitted concentration of half-maximal effect; % is set by controls: 0 for no effect and ±100 for the full control effect; nearly all actives have a fitted effect of over 75% in size
Target sequence (Q96KQ7 913-1193 limits assumed): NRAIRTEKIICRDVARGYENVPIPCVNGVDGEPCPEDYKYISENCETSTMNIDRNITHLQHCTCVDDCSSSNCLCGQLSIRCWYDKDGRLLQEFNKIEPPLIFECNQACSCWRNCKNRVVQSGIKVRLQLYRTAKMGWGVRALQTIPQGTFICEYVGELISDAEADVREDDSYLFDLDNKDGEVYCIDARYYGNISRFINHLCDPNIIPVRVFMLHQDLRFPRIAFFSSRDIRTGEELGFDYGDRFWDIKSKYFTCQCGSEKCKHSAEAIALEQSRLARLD
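Using a bead-based AlphaScreen, monomethylated H3K9 product from 2 h room-temperature reactions (G9a 20 nM, peptide 500 nM, SAM 20 uM) was detected with 0.5 ug/mL rabbit anti-H3K9me1 antibody.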
PI5P4K alpha inh: qHTS for Inhibitors of phosphatidylinositol 5-phosphate 4-kinase (PI5P4K); max response, %; 330,000 tested, 1.2% active; AID 652105, 2013; PI5P4Kalpha enzyme, ADP-Glo luminescence, 60 min; hits give low values; Phosphatidylinositol 5-phosphate 4-kinase type-2 alpha (Homo sapiens), P48426; active = max response of -50% or lower; inconclusive = between -30% and -50%; inactive = -30% or higher; note: value at the top dose of about 77 µM; % is set by controls: 0 for no effect and ±100 for the full control effect
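Quantitative HTS of the MLSMR library against PI5P4Kalpha with substrate. ATP added last at 5 microM final; room temperature, 60 minutes. Remaining ATP depleted, ADP converted and read as luminescence.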
HP1b binding inh: HTS for Inhibitors of HP1-beta Chromodomain Interactions with Methylated Histone Tails; Chromobox protein homolog 1 (Homo sapiens), P83916; AlphaScreen HP1-beta / biotin-H3K9me3 peptide binding; Potency, µM (titrated, usually from 114 µM), without a hit: at the top dose activity change, negative = inhibition, actives largely listed as inhibitors; 390,000 tested, 0.56% active; note: potency is the fitted concentration of half-maximal effect; nearly all actives have a fitted effect of over 70% in size
Target sequence (P83916 whole entry, looked up): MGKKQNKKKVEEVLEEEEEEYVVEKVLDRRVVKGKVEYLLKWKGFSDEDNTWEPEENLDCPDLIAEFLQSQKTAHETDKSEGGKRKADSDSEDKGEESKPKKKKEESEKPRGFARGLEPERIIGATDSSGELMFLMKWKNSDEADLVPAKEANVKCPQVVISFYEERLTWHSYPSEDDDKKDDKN
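HP1-beta protein (50 nM final) preincubated 30 min at room temperature with biotinylated H3(1-18)K9me3 peptide (50 nM) in PBS pH 7.4, 0.01% Tween-20, then compound added for 30 min. AlphaScreen streptavidin donor/nickel chelate acceptor beads (10 ug/mL final), 30 min dark, luminescence read.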
PLK1 PBD block: qHTS for Inhibitors of PLK1-PDB (polo-like kinase 1 - polo-box domain): Primary Screen. Plk1 PBD binding of FITC phosphopeptide, fluorescence polarization. Potency, µM, without a hit: max response, negative = inhibition, usual class: inhibitors. 360,000 tested, 2.8% active. AID 720504, 2013; note: potency is the fitted concentration of half-maximal effect; series mostly up to about 57 µM; % is set by controls: 0 for no effect and ±100 for the full control effect; nearly all actives have a fitted effect of over 65% in size
An asterisk follows results filed as active; ? = inconclusive; · = not tested or not shown; [ ] = another dose, or the depositor's remark. Shown are actives, neighbours in structure and some others; about 12% of the full set was active somewhere. Unless noted, calls come from the whole dose curve; as a rule, active = well fitted curve in the direction sought with a large enough effect; inconclusive = small, poorly fitted or top-dose-only effect, or another doubt; inactive = no such curve, though single readings can be large; an effect the other way counts as inactive or inconclusive.

SMILES	BAZ2B block	JMJD2A Tudor inh	G9a inh	PI5P4K alpha inh	HP1b binding inh	PLK1 PBD block
COc1ccc(N2CC(C(=O)N/N=C/c3cccs3)CC2=O)cc1 (configuration not stated)	-5.0%	-23.5%	11.9%[59 µM]	0.8	17.8%	23.8µM*
Cc1ccc(-c2nsc(SCC(=O)NCc3ccc4c(c3)OCO4)n2)cc1	7.2%	-1.3%	22.9%	0.7	33.7%	-3.3%
O=C(NC1CCCCCC1)C(=S)N1CCOCC1	?	79.4µM*	?	-27.9	?	5.32µM*
COc1cc(/C=N/n2c(C)nc3ccccc3c2=O)ccc1O	-3.1%	-3.7%	-0.3%	-1.6	31.1%	2.4%
CC(=O)c1ccc(-c2ccc(C(=O)NC3CC(C)(C)NC(C)(C)C3)o2)cc1	-3.9%	-22.1%	39.8µM*	-5.6	17.0%	-5.4%
CC(C)Cn1cc(NC(=O)NCc2ccc(Cl)cc2)c2ccccc2c1=O	3.4%[57.1 µM]	39.8µM*	?	·	31.8%	·
CCCCc1ccc(/C=C2\C(=O)ON=C2c2ccccc2)s1	9.2%	-10.7%	21.0%[59 µM]	24.3	31.0%	-9.2%
COc1ccc(NS(=O)(=O)NC(=O)c2c(C)n(C)c3ccccc23)cc1	-13.3%[57.1 µM]	-22.3%	39.8µM*	4.1	35.5%	-6.5%
CCOCCCN(C(=O)CNC(=O)c1ccco1)C(C(=O)NC1CCCC1)c1cccc(OC)c1 (configuration not stated)	13.1%	-6.3%	6.1%	0.3	8.7%	1.4%
Cc1ccc(C)c(C(O)c2ncc(-c3ccc(C(F)(F)F)cc3)[nH]2)c1 (configuration not stated)	·	·	·	-1.6	·	-13.2%
NC(N)=N/N=C/c1ccc(Br)cc1	-13.2%	-15.2%	-30.1%	1.1	19.6%	-10.5%
CCc1ccc(NC(=O)c2ccc(F)c(S(=O)(=O)NCCc3ccc(OC)c(OC)c3)c2)cc1	-18.8%	-21.1%	1.9%[59 µM]	·	11.8%	·
CN(C)c1ccc(NC(=O)c2cccc(C(=O)Nc3ccc(N(C)C)cc3)n2)cc1	7.94µM*	15.8µM*	3.16µM*	-21.7	39.8µM*	-20.8%
CCOC(=O)c1cc(-c2ccc(C)cc2)n(CC(=O)NC2CCCCCC2)c1C	0.9%	-14.2%	-5.3%[59 µM]	·	14.9%	·
COc1ccc(NC(=O)c2ccc(COc3ccccc3OC)o2)cc1OC	-17.8%	-21.3%	-39.7%[59 µM]	-20.3	16.1%	29.9µM*
CCc1cc2c(NCCO)ncnc2s1	2.5%	14.5%	·	0.0	24.3%	1.8%
CCCCOC(=O)c1ccc(NS(=O)(=O)c2c(C)nc3scc(C)n3c2=O)cc1	-0.3%	-15.8%	3.9%[59 µM]	·	10.4%	·
Cc1ccc(S(=O)(=O)N2[C@@H](c3ccccc3)C(C(=O)O)=CC[C@H]2c2ccc(Cl)cc2)cc1	-9.0%	-35.0%	-8.5%[2.33 µM]	0.0	11.3%	23.8µM*
O=C(NNC1=NCCC1)C1CC1	?	-35.1%[57.1 µM]	12.6µM*	2.6	-17.9%	-3.3%
COC(=O)CN1C(=O)CSc2ccc(S(=O)(=O)Nc3cccc(C)c3)cc21	-8.5%	-7.9%	-41.9%[59 µM]	·	48.8%	·
CC1(C)CC(=O)C(C=Nc2ccc(C(=O)c3ccccc3)cc2N=CC2=C(O)CC(C)(C)CC2=O)=C(O)C1	?	-33.6%	39.8µM*	0.1	31.8%	-15.9%
CCOc1ccc(NC(=O)Nc2cccs2)cc1	-35.5%	-29.8%[57.1 µM]	?	-8.8	-0.7%	-16.7%
